Screens deposited in PubChem by National Center for Advancing Translational Sciences (NCATS).
DT40 TDP1 no CPT = qHTS for Inhibitors of human tyrosyl-DNA phosphodiesterase 1 (TDP1): qHTS in cells in absence of CPT; DT40 Tdp1-/- hTDP1 cells, no CPT, ATP luminescence, 48 h; hit rate 15% among 420,000; AID 686978, 2013; Potency, µM (top dose mostly 46.2 µM), for the others: at the highest dose activity change, negative = growth inhibition, most hits filed as inhibitors; note: potency is the fitted concentration of half-maximal effect; % is set by controls: 0 for no effect and ±100 for the full control effect; nearly all actives have a fitted effect of over 55% in size
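Growth kinetics read by CellTiter-Glo luminescence after ≥48 hr at 37 °C. Cells: DT40 Tdp1-/- stably carrying human TDP1, 400 per well, compound exposure in the absence of CPT (DMSO vehicle).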
TGFb inhibitor = qHTS for Inhibitors of TGF-b. HepG2 CAGA-GFP TGF-b/SMAD3 reporter, GFP fluorescence, 18 h; TGF-beta stimulated, 500 pg/mL final. Potency, µM (titrated, usually from 46.1 µM), inactives show at the top dose activity, negative = inhibition, hits mostly inhibitors. hit rate 1.2% among 410,000. AID 588855, 2011; note: potency is the fitted concentration of half-maximal effect; % is set by controls: 0 for no effect and ±100 for the full control effect; nearly all actives have a fitted effect of over 65% in size
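Smad-responsive CAGA-GFP expression was quantified in HEPG2 cells exposed to compounds and 500 pg/mL final TGF-beta for 18 h at 37 degrees C; unstimulated wells defined full inhibition.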
IL1B secr inh = qHTS for Inhibitors of Inflammasome Signaling: IL-1-beta AlphaLISA Primary Screen | hit rate 4.7% among 360,000 | AID 743279, 2014 | activity change, % at 57.5 µM | THP-1 LPS/ATP IL-1B secretion, AlphaLISA, 16 h; stronger effect = lower value; in the data active = activity change below about -50%; inconclusive = mostly about -30% to -49%; note: % is set by controls: 0 for no effect and ±100 for the full control effect
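Secreted IL-1B measured by AlphaLISA bead assay after 16 h compound exposure of THP-1 cells; compounds (final up to 57.5 uM) added 1 h before LPS (250 ng/mL) and ATP (1.25 mM) stimulation; lower signal means less secretion.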
TDP1 block = qHTS Assay for Inhibitors of Tyrosyl-DNA Phosphodiesterase (TDP1); Potency, µM (titrated, usually from 130 µM), for the others: at the highest dose activity change, negative = inhibition, hits mostly inhibitors; recombinant TDP1, AlphaScreen DNA substrate cleavage; hit rate 0.28% among 350,000; AID 485290, 2010; note: potency is the fitted concentration of half-maximal effect; % is set by controls: 0 for no effect and ±100 for the full control effect; nearly all actives have a fitted effect of over 40% in size
Target sequence (Q9NUW8 whole entry, looked up): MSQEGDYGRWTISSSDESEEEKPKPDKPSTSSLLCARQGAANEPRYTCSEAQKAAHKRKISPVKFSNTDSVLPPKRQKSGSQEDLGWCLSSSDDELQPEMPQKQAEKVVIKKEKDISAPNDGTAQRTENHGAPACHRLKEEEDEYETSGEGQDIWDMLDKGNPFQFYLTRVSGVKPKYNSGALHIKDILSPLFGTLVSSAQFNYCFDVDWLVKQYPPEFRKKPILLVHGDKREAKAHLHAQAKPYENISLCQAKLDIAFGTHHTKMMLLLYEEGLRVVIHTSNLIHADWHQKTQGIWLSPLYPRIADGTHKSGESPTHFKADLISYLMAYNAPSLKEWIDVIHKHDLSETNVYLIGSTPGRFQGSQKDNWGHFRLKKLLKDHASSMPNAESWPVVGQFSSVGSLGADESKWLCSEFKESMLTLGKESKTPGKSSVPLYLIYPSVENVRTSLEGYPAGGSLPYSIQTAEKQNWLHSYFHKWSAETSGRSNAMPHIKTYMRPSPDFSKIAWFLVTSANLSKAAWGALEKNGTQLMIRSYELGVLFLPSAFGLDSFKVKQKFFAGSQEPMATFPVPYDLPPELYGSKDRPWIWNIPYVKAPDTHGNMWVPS
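Signal: AlphaScreen proximity between streptavidin donor and anti-FITC acceptor beads on intact substrate. Reaction: Tdp1 1 nM, substrate 15 nM final, 5 min RT after 15 min compound preincubation.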
TDP1 cell CPT = qHTS for Inhibitors of human tyrosyl-DNA phosphodiesterase 1 (TDP1): qHTS in cells in presence of CPT | AID 686979, 2013 | hit rate 12% among 420,000 | chicken DT40 Tdp1-/-;hTDP1 cells + 20 nM CPT, ATP luminescence, 48 h | Potency, µM (top dose mostly 46.2 µM), for the others: at the highest dose activity change, negative = growth inhibition, actives largely listed as inhibitors; note: potency is the fitted concentration of half-maximal effect; % is set by controls: 0 for no effect and ±100 for the full control effect; nearly all actives have a fitted effect of over 55% in size
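Chicken DT40 Tdp1-/- cells complemented with human TDP1, 400 cells/well, exposed to compounds plus 20 nM camptothecin for at least 48 h at 37 C; viability read as ATP content by CellTiter-Glo luminescence.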
HepG2 tox = qHTS for Inhibitors of TGF-b: Cytotox Counterscreen; HepG2 CAGA-GFP viability, ATP luminescence, 18 h; Potency, µM (titrated, usually from 46.1 µM), for the others: at the highest dose activity change, negative = cytotoxicity, hits mostly cytotoxic; hit rate 0.76% among 410,000; note: potency is the fitted concentration of half-maximal effect
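CellTiter-Glo luminescence gave cytotoxicity after 18 hours at 37 degrees C. The cells were HepG2 CAGA-GFP in 1% FBS DMEM, stimulated with 500 pg/mL TGF-beta after compound addition. %Activity was normalised to no-cell wells (complete cell-killing) and DMSO (no toxicity), and curves were fitted and classified.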
* marks the source's active call; other numbers are inactive results; [ ] = dose if it differs, or a comment. Hits are enriched below; roughly 18% of the tested compounds scored in any of these assays. Unless noted, calls come from the whole dose curve; as a rule, active = well fitted curve in the direction sought with a large enough effect; inconclusive = small, poorly fitted or top-dose-only effect, or another doubt; inactive = no such curve, though single readings can be large; an effect the other way counts as inactive or inconclusive.

`COC(=O)C(NS(=O)(=O)CCl)C(C)C` (stereo not given) gave TGFb inhibitor 6%, TDP1 block 2% and HepG2 tox 1%.
COc1cc(OC)cc(C2=Cc3ccc(OC)cc3C(CC(C)=O)N2c2ccc(C#CC3(O)CCCCC3)cc2)c1 (stereo not given) was read as DT40 TDP1 no CPT 21µM*, IL1B secr inh -24 and TDP1 cell CPT inconclusive.
`COc1ccc(CNC(=O)C2CCN(S(=O)(=O)c3ccc(N4CCCC4=O)cc3)CC2)cc1` gave DT40 TDP1 no CPT 12µM*, TGFb inhibitor -5%, IL1B secr inh -4, TDP1 cell CPT 26µM* and HepG2 tox 3%.
COc1ccc(OCCCC(=O)Nc2cc(Cl)ccc2-n2cncn2)cc1 was read as DT40 TDP1 no CPT -8%, TGFb inhibitor 72%, IL1B secr inh -1, TDP1 block 0%, TDP1 cell CPT -4% and HepG2 tox -11%.
C=CCc1c(C)nc(C)nc1N/N=C/c1ccccc1O was read as DT40 TDP1 no CPT 23µM*, TGFb inhibitor inconclusive, IL1B secr inh 12, TDP1 block 14%, TDP1 cell CPT 26µM* and HepG2 tox -48%.
`S=C1NC[C@H](c2ccccc2)N1CC1CCCCC1` gave DT40 TDP1 no CPT 23µM*, TGFb inhibitor inconclusive, IL1B secr inh -5, TDP1 block 6%, TDP1 cell CPT 21µM* and HepG2 tox -3%.
For Cc1cccc(NC(=O)CCN2CCC(C)CC2)c1 the results were DT40 TDP1 no CPT 4%, TGFb inhibitor 8%, IL1B secr inh 3, TDP1 cell CPT 15% and HepG2 tox -6%.
`COc1ccc(NC(=O)c2cccc(N3C(=O)C4CC=C(C)CC4C3=O)c2)c(OC)c1` (stereo not given) gave DT40 TDP1 no CPT 12µM*, TGFb inhibitor 2%, IL1B secr inh 21, TDP1 cell CPT inconclusive and HepG2 tox -3%.
For Cn1c(-c2ccccc2)c(C(=O)CC#N)c2ccccc21 the results were DT40 TDP1 no CPT inconclusive, TGFb inhibitor -17%, IL1B secr inh 7, TDP1 block 3%, TDP1 cell CPT inconclusive and HepG2 tox -14%.
Screening Cc1ccc(C2CCN(C(=O)Nc3ccc(Cl)c(Cl)c3)C2)cc1 (stereo not given) returned DT40 TDP1 no CPT 26µM*, TGFb inhibitor inconclusive, TDP1 block -3%, TDP1 cell CPT inconclusive and HepG2 tox -26%.
`COc1cc2c(NC3CCN(C)CC3)nc(N3CCCCC3)nc2cc1OCCOCCN(C)C` gave DT40 TDP1 no CPT inconclusive, TGFb inhibitor -100%, TDP1 cell CPT 11µM* and HepG2 tox -39%.
For COc1cc(C#Cc2c(-c3cncn3C)n(C)c3ccc(Br)cc23)cc(OC)c1 the results were DT40 TDP1 no CPT 18µM*, TGFb inhibitor inconclusive, IL1B secr inh 0, TDP1 block 4%, TDP1 cell CPT inconclusive and HepG2 tox -86%.
Screening O=C(O)c1ccccc1C(=O)Nc1ccc(-c2csc(-c3ccccc3)n2)cc1 returned DT40 TDP1 no CPT 9%, TGFb inhibitor -10%, IL1B secr inh -25, TDP1 block 0%, TDP1 cell CPT 28% and HepG2 tox -1%.
Screening COCCn1nnnc1C(c1cc2cc(C)ccc2[nH]c1=O)N1CCCCCC1 (stereo not given) returned DT40 TDP1 no CPT -15%, TGFb inhibitor -18%, IL1B secr inh -25, TDP1 block -2%, TDP1 cell CPT -11% and HepG2 tox -12%.
CC(=O)N(C)c1nc(-c2ccc(Cl)cc2)cs1 was read as DT40 TDP1 no CPT -11%, TGFb inhibitor -5%, IL1B secr inh -2, TDP1 block 0%, TDP1 cell CPT -25% and HepG2 tox 0%.
O=C(C[n+]1ccccc1)Nc1ccc(Oc2ccccc2)cc1 was read as DT40 TDP1 no CPT inconclusive, TGFb inhibitor 0%, IL1B secr inh inconclusive, TDP1 block 3%, TDP1 cell CPT 12µM* and HepG2 tox -3%.
For O=C(O)CNS(=O)(=O)c1ccc2c(c1)Cc1cc(S(=O)(=O)NCC(=O)O)ccc1-2 the results were DT40 TDP1 no CPT 0%, TGFb inhibitor -3%, IL1B secr inh 12, TDP1 cell CPT 1% and HepG2 tox -29%.
For COc1cccc(-c2oc3ccccc3c(=O)c2O)c1 the results were DT40 TDP1 no CPT 27µM*, TDP1 block 9%[56.1 µM] and TDP1 cell CPT 27µM*.
For CN(C)CCNc1oc(COc2ccc(-c3ccccc3)cc2)nc1C#N the results were DT40 TDP1 no CPT inconclusive, TGFb inhibitor inconclusive, IL1B secr inh -19, TDP1 block 8%, TDP1 cell CPT inconclusive and HepG2 tox 11µM*.
Cn1cnc2nc(Cl)nc(Cl)c21 was read as DT40 TDP1 no CPT 1.2µM*, TGFb inhibitor 3%, IL1B secr inh -93*, TDP1 cell CPT 1.6µM* and HepG2 tox 15%.
For Cc1onc(-c2c(F)cccc2Cl)c1C(=O)Nc1ccc(Cl)c(S(=O)(=O)N(C)C)c1 the results were DT40 TDP1 no CPT inconclusive, TGFb inhibitor 9%, IL1B secr inh -13, TDP1 block 0%[56.1 µM], TDP1 cell CPT inconclusive and HepG2 tox -7%.
Screening CCOC(=O)c1c(C)[nH]c(C)c1S(=O)(=O)NCCN1CCN(c2ccccc2F)CC1 returned DT40 TDP1 no CPT inconclusive, TGFb inhibitor -8%, IL1B secr inh -3, TDP1 block 6%, TDP1 cell CPT -24% and HepG2 tox -33%.
`COC(=O)C(CC(C)C)NC(=O)/C=C/c1ccc(Cl)cc1` (stereo not given) gave DT40 TDP1 no CPT -8%, TGFb inhibitor 0%, IL1B secr inh 8, TDP1 block 0%, TDP1 cell CPT 13% and HepG2 tox -4%.
